Experiment [1] is described as follows: qHTS RealTime-Glo MT Cell Viability Assay in HEK293 cells - 8 hour (AID 1224887). Note: nearly all actives have a fitted effect of over 50% in size. Note: potency is the fitted concentration of half-maximal effect. In short, it runs like this: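 Measured as luminescence from the same continuously cultured HEK293 wells at successive time points (0, 8, 16, 24, 32, 40 h) after compound addition. Reagent present from seeding; dosing at 5 h; incubation 37 C.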
Experiment [2] can be described thus: qHTS RealTime-Glo MT Cell Viability Assay in HepG2 cells - 0 hour (AID 1224889). Note: nearly all actives have a fitted effect of over 50% in size. In short, it runs like this: (§1)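 Cell number in HepG2 cultures estimated from NanoLuc luminescence generated by metabolic reduction of a prosubstrate by living cells. The homogeneous, nonlytic format allowed repeated reads at 0, 8, 16, 24, 32 and 40 h of compound exposure.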
Experiment [3] can be described thus: A CellTox Green Cytotoxicity Assay to monitor cytotoxicity in HepG2 cells - 8 hour (AID 1224890). Note: nearly all actives have a fitted effect of over 45% in size. Note: potency is the fitted concentration of half-maximal effect. In short, it runs like this:
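Fluorescent DNA-binding dye, 600 HepG2 cells/well, 5 h preincubation then compound in DMSO; same plates read at 0–40 h, 37 C.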

Experiment [4] in a line: qHTS assay to identify small molecule antagonists of the estrogen receptor alpha (ER-alpha) signaling pathway using the BG1 cell line in the presence of 0.1 nM 17-beta-estradiol - cell viability counter screen (AID 1259241). Note: nearly all actives have a fitted effect of over 40% in size. Note: potency is the fitted concentration of half-maximal effect. In a few lines:
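VM7Luc4E2, 4,000 cells/well, phenol red-free medium + 10% charcoal-stripped FBS; 24 hr plating; cpd + 0.1 nM E2 final, 22 hr 37C/5% CO2; CellTiter-Fluor 30 min, fluorescence.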

Experiment [5] is described as follows: qHTS assay to identify small molecule antagonists of the androgen receptor (AR) signaling pathway using the MDA cell line in the presence of 0.5 nM R1881 - cell viability counter screen (AID 1259242). Note: nearly all actives have a fitted effect of over 45% in size. In short, it runs like this: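 Human breast carcinoma MDA-kb2 cells, cultured without CO2, receive compounds alongside 0.5 nM (final) R1881 agonist. After 16 hr at 37C, viability is taken as live-cell protease signal.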

Experiment [6] addresses Estrogen receptor (Homo sapiens) (UniProt P03372). Description: qHTS assay to identify small molecule antagonists of the estrogen receptor alpha (ER-alpha) signaling pathway using the BG1 cell line in the presence of 0.1 nM 17-beta-estradiol (AID 1259244). Note: nearly all actives have a fitted effect of over 50% in size. In short, it runs like this:
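Seeding of stripped-serum-adapted VM7Luc4E2 cells, 24 h attachment, compound transfer, then 0.1 nM final 17beta-estradiol; after 22 h incubation, ONE-Glo reagent and luminescence reading.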

A short description of experiment [7]: qHTS assay to identify small molecule HDAC inhibitors (AID 1259364).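 Note: wild-type HCT-116 cells with endogenous class I/II HDAC activity; top concentration of the series differs between compounds; nearly all actives have a fitted effect of over 45% in size.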 In a few lines:
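After a 2 hr compound incubation (37C, 5% CO2), HCT-116 cells seeded at 1,500/well the day before received HDAC-Glo reagent; signal read as luminescence after 30 min at room temperature.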

Experiment [8] is described as follows: qHTS assay to identify small molecule HDAC inhibitors - cell viability counter screen (AID 1259365). Note: series mostly up to about 92 µM; nearly all actives have a fitted effect of over 50% in size. In short, it runs like this: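 Luminescence from CellTiter-Glo, developed 30min at room temperature, reports viability of wild-type HCT-116 cells treated 2hr with compounds at 37 C and 5% CO2 after overnight plating.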
A short description of experiment [9]: qHTS assay to identify small molecule antagonists of the sonic hedgehog signaling (Shh) pathway - cell viability counter screen (AID 1259367). Note: nearly all actives have a fitted effect of over 55% in size. Note: potency is the fitted concentration of half-maximal effect. In a few lines: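 CellTiter-Fluor signal in conditioned medium-stimulated 3T3 Gli1-Luc cells, 23 hr compound exposure, 37C.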
Experiment [10] can be described thus: qHTS assay to identify small molecule agonists of the sonic hedgehog signaling (Shh) pathway (AID 1259368; calls by dose curve;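 note: NIH/3T3-derived 3T3Gli1-Luc cells carrying a stable Gli1-driven firefly luciferase reporter; series mostly up to about 92 µM; nearly all actives have a fitted effect of over 15% in size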). In a few lines:
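Stable NIH/3T3 Gli1-Luc reporter clone; 24 hr cpd exposure after a 4 hr settling period; luminescence endpoint.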

Experiment [11] can be described thus: qHTS assay to identify small molecule antagonists of the sonic hedgehog signaling (Shh) pathway (AID 1259369; calls by dose curve; note: nearly all actives have a fitted effect of over 45% in size; note: potency is the fitted concentration of half-maximal effect). In a few lines: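 Gli1 transcriptional reporter (firefly Luc) in NIH/3T3 background, conditioned-medium activated. 24hr exposure, luminescence endpoint.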
Experiment [12] deals with Estrogen receptor beta (Homo sapiens) (UniProt Q92731). Description: qHTS assay to identify small molecule agonists of the estrogen receptor beta (ER-beta) signaling pathway (AID 1259377; active = well fitted activation curve with a large enough effect in the signal ratio in the repeat runs, not every such curve was filed as active; the % refers to the signal ratio). In a few lines: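 HEK293T ER-beta-UAS-bla; 2% charcoal-stripped FBS; cells pre-incubated 6 hr, compound 16 hr, 37C/5% CO2; LiveBLAzer B/G FRET substrate 2 h RT; fluorescence intensity read.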

Experiment [13] can be described thus: qHTS assay to identify small molecule phospholipidosis (PLD) inducers (AID 1259344; active = well fitted curve in the direction sought with a large enough effect; an effect the other way counts as inactive or inconclusive). In a few lines:
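Accumulated phospholipid, stained red by LipidTOX during 24 h compound treatment of HepG2 cells at 37 C, is quantified from images as pit number and intensity, normalised per cell using Hoechst-stained nuclei.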

A short description of experiment [14]: qHTS RealTime-Glo MT Cell Viability Assay in HepG2 cells - 16 hour (AID 1224885). Note: nearly all actives have a fitted effect of over 50% in size. Note: potency is the fitted concentration of half-maximal effect. In short, it runs like this:
as §1

Experiment [15] concerns the target Androgen receptor (Homo sapiens) (UniProt P10275). Kind of experiment: qHTS assay to identify small molecule antagonists of the androgen receptor (AR) signaling pathway using the MDA cell line in the presence of 0.5 nM R1881 (AID 1259243). Note: nearly all actives have a fitted effect of over 50% in size. Note: potency is the fitted concentration of half-maximal effect. In a few lines:
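Cells: MDA-kb2 (MMTV-luc). Stimulus: 0.5 nM R1881. Time: 16 hr, 37C, no CO2. Detection: ONE-Glo luminescence after 30 min at RT.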

The nature of experiment [16]: qHTS assay to identify small molecule agonists of the sonic hedgehog signaling (Shh) pathway - cell viability counter screen (AID 1259366). Note: nearly all actives have a fitted effect of over 50% in size. Note: potency is the fitted concentration of half-maximal effect. In a few lines:
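Cytotoxicity counter screen run in the same wells as the Shh reporter assay. NIH/3T3 cells carrying a Gli1 response element–driven luciferase were treated with DMSO-dissolved compounds for 24hr, and live-cell protease activity was measured with CellTiter-Fluor.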

The nature of experiment [17]: A CellTox Green Cytotoxicity Assay to monitor cytotoxicity in HEK293 cells - 16 hour (AID 1224888). Note: nearly all actives have a fitted effect of over 35% in size. Note: potency is the fitted concentration of half-maximal effect. In a few lines: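 Homogeneous no-lysis format: HEK293 cell suspension mixed with CellTox Green reagent, seeded, incubated 5 h at 37 C/5% CO2, then dosed by pintool with compound in DMSO.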
Experiment [18] is described as follows: qHTS RealTime-Glo MT Cell Viability Assay in HEK293 cells - 24 hour (AID 1224886). In a few lines:
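Homogeneous bioluminescent viability format in HEK293 cells (600 cells/well). Following 5 h at 37 C/5% CO2, 23 nL compound was pintooled; the signal was measured repeatedly during 40 h incubation.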

Experiment [19] deals with Estrogen receptor beta (Homo sapiens) (UniProt Q92731). Kind of experiment: qHTS assay to identify small molecule antagonists of the estrogen receptor beta (ER-beta) signaling pathway (AID 1259378; active = well fitted inhibition curve with a large enough effect in the signal ratio in the repeat runs, not every such curve was filed as active; the % refers to the signal ratio; note: potency is the fitted concentration of half-maximal effect). In short, it runs like this: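 Antagonist mode: compounds added to beta-lactamase reporter HEK293T ER-beta-UAS cells stimulated with E2 (1nM final), 16 hr at 37C. LiveBLAzer B/G FRET substrate, 2 hours room temperature, fluorescence read-out.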

A number with no mark means an inactive call. Results filed as inconclusive are left out. Activity calls are given as the source filed them. Unless noted, calls come from the whole dose curve; as a rule, active = well fitted curve in the direction sought with a large enough effect in the repeat runs; inconclusive = weak or mixed curves; inactive = no such curve, though single readings can be large; an effect the other way counts as inactive or inconclusive.

Sequence of Estrogen receptor (Homo sapiens) (P03372 whole entry, looked up): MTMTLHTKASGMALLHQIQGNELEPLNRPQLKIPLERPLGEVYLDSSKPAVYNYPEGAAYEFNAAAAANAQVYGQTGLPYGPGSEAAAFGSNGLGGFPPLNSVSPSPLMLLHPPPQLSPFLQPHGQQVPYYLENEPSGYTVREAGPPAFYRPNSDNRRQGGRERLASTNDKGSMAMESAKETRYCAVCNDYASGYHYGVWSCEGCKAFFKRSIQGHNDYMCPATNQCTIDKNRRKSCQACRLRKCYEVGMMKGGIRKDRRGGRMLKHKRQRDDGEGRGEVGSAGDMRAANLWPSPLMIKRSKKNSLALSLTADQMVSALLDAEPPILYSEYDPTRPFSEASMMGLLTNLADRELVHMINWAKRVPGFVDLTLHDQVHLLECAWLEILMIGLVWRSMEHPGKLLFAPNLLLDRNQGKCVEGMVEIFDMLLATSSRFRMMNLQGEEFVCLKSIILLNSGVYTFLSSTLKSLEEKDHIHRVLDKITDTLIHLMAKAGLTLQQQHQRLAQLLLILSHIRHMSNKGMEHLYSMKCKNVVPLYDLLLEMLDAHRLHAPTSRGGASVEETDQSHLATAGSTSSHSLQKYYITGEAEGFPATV
Sequence of Androgen receptor (Homo sapiens) (P10275 whole entry, looked up): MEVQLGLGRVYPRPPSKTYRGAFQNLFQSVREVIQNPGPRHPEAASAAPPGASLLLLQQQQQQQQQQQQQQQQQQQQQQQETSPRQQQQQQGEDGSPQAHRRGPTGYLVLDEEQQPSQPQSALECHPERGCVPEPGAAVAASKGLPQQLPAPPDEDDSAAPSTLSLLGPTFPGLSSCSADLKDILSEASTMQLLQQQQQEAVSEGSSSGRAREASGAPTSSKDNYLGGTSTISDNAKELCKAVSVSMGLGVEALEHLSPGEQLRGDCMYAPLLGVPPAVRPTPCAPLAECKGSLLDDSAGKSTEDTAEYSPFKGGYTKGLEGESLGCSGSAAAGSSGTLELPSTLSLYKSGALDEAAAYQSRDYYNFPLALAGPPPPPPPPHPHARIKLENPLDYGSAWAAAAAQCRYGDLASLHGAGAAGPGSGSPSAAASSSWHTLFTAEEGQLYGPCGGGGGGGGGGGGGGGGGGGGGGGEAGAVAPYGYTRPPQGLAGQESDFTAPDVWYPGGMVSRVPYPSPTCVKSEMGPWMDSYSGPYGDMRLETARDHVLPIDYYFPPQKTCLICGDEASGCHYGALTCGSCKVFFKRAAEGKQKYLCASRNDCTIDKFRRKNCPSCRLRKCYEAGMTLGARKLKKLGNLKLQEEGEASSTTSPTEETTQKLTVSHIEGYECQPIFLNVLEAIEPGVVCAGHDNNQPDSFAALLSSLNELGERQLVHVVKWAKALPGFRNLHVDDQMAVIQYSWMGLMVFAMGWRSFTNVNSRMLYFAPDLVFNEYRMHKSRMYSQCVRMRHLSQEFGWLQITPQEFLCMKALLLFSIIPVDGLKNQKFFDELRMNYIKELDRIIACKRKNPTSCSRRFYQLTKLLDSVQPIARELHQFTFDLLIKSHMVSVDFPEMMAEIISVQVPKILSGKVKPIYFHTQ
Sequence of Estrogen receptor beta (Homo sapiens) (Q92731 whole entry, looked up): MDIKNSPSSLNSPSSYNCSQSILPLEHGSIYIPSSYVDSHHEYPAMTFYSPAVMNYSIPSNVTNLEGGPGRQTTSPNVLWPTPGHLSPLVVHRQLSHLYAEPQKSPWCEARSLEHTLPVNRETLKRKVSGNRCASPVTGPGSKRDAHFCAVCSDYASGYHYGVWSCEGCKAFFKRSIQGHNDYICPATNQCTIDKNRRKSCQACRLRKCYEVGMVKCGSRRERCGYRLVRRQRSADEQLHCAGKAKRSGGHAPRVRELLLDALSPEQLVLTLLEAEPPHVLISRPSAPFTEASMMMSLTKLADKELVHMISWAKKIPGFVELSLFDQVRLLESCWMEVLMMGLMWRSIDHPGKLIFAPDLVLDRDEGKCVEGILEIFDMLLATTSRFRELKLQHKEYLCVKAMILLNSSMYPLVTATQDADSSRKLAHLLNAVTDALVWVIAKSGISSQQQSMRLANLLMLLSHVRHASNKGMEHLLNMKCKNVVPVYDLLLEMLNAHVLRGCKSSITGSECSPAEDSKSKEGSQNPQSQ

Turning to `O=C(Cl)c1ccc(Cl)cc1Cl`, the Potency entry in experiment [1], in [2], in experiment [3], in experiment [4], in experiment [5] and in experiment [6] was “inactive” in each case. Further, the Potency entry in experiment [7], in [8], in experiment [9], in [10] and in [11] was “inactive” in each case. In [12], the outcome was inactive.

With `C1CCc2nnnn2CC1`, the Potency entry in experiment [13] was “inactive”.

As for `Cc1ccc(C2OC[C@@H]3OC(c4ccc(C)cc4)O[C@H]([C@H](O)CO)[C@@H]3O2)cc1` (stereo not given in full), the Potency result in experiment [14], in [2], in [3], in [5], in experiment [15] and in experiment [6] was “inactive” in each case. In addition, the Potency entry in [7], in experiment [8], in experiment [16], in [9] and in [10] was “inactive” throughout.

Take `O=C1OC2(c3ccccc31)c1ccc(O)c(Br)c1Oc1c2ccc(O)c1Br`: the figures for the Potency in [17] and in experiment [3] were 21.9 µM (active) and 12.3 µM (active), respectively. Besides, the Potency entry in experiment [4], in experiment [15], in [7], in [8], in experiment [10] and in experiment [11] was “inactive” throughout.

In the case of `C[C@@H]1C[C@H]2[C@@H]3C[C@H](F)C4=CC(=O)C=C[C@]4(C)[C@@]3(Cl)[C@@H](O)C[C@]2(C)[C@H]1C(=O)COC(=O)C(C)(C)C`, the Potency result in experiment [13] was “inactive”.

In the case of `O=C1C2CC3CC1CC(O)(C3)C2`, in experiment [13], the Potency entry was “inactive”.

In the case of `CC(O)(c1ccc(Cl)cc1)c1ccc(Cl)cc1`, the Potency in experiment [18] is 24.5 µM (active); in [1], 34.7 µM (active); in experiment [3], 54.9 µM (active); in experiment [11] it was 43.3 µM (active). Further, the Potency result in experiment [2], in [4], in [5], in experiment [7], in experiment [8] and in experiment [16] was “inactive” throughout. The Potency result in experiment [10] is “inactive”. Moreover, the result in experiment [12] was inactive.

As to `C1=CCCC1`, the Potency entry in experiment [14], in experiment [2], in experiment [3], in [4], in experiment [5] and in experiment [15] was “inactive” in each case. Further, the Potency result in [6], in [7], in [8], in experiment [16], in experiment [9] and in experiment [10] was “inactive” each time. For the same compound, the Potency result in experiment [11] is “inactive”.

With `Oc1ccc(Cl)cc1C1CCCC1`, the Potency result in [14], in [2], in [4], in experiment [5], in [6] and in experiment [7] was “inactive” in each case. The Potency result in [8], in [16], in experiment [9] and in experiment [10] was “inactive” each time. Also, the Potency in [1] is 27.5 µM (active); in [3] it was 49 µM (active). For the same compound, the compound was called inactive in experiment [12].

With `CCCCCCCCCCCCN1CCCC1=O`, the Potency entry in experiment [2], in [4], in experiment [5], in [7], in experiment [8] and in experiment [9] was “inactive” throughout. The Potency result in [10] was “inactive”. The Potency in [19] was 48.6 µM (active).

With `CC(=O)[C@]1(O)Cc2c(O)c3c(c(O)c2[C@@H](O[C@H]2C[C@H](N)[C@H](O)[C@H](C)O2)C1)C(=O)c1ccccc1C3=O`, the Potency was 12 µM (active) in experiment [14]; 0.12 µM (active) in experiment [18]; 23.9 µM (active) in experiment [3]; 10.6 µM (active) in [4]; 531 nM (active) in experiment [15]; 944 nM (active) in experiment [16]. In addition, the Potency in experiment [9] is 1.19 µM (active); in experiment [11], 0.0133 µM (active). The Potency entry in experiment [17], in experiment [2], in experiment [6], in experiment [7], in experiment [8] and in experiment [10] was “inactive” throughout.

Take `N#Cc1c(N(CC(=O)O)CC(=O)O)sc(C(=O)O)c1CC(=O)O`: the Potency result in [13] is “inactive”.

(Values after PubChem BioAssay (Tox21).)
